Records with an inconclusive call do not appear. Calls of active or inactive are those of the source. Unless noted, the call rests on the fitted dose curve; in most records, active means well fitted curve in the direction sought with a large enough effect; inconclusive means small, poorly fitted or top-dose-only effect, or another doubt; inactive means no such curve, though single readings can be large; an effect the other way counts as inactive or inconclusive.
Legend:
[1] = KB-8-5-11 Cancer Cell Toxicity qHTS against the NCATS CANVASS Library (AID 1347364)
Summary of the method: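 KB-8-5-11 cells, 500/well in DMEM + 10% FBS, given compounds in an 11-point series. Incubated 72 h at 37 °C. Viability by CellTiter-Glo luminescence. Confirmation also run with 1 uM tariquidar.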

[2] = KB-3-1 Cancer Cell Toxicity qHTS against the NCATS CANVASS Library (AID 1347366)
Summary of the method: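 Luminescence from CellTiter-Glo (10 min, room temperature) measured KB-3-1 viability after 72 hr compound exposure at 37C. Cells were seeded at 500/well and tested in an 11-point series.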

[3] = qHTS for ATAD5 Agonist screened against the NCATS CANVASS Library (AID 1347367)
Summary of the method: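 HEK293T-ATAD5 luc reporter; 2000 cells/well; 5hr settle; cpd 11-pt qHTS; 16hr 37C 5% CO2 dark; viability by CellTiter-Fluor (AFC fluorescence); then luciferase luminescence, 30min RT.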

[4] = MCF7 Cancer Cell Toxicity qHTS against the NCATS CANVASS Library (AID 1347369)
Summary of the method: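 Cells seeded at 500/well, then compound pinned. Plates incubated 72 hr at 37C, 5% CO2. CellTiterGlo added; luminescence read.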

[5] = J3T Cancer Cell Toxicity qHTS against the NCATS CANVASS Library (AID 1347371)
Summary of the method: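 J3T dog glioma cells, 500 per well, treated 72 h at 37C with compounds (11-point qHTS); viability from ATP content by CellTiterGlo luminescence; bortezomib titration as control.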

[6] = molecular target: Nuclear receptor subfamily 1 group I member 3 (Homo sapiens) (UniProt Q14994); experiment: qHTS for Constitutive Androstane Receptor (CAR) Antagonist screened against the NCATS CANVASS Library (AID 1347372)
Nuclear receptor subfamily 1 group I member 3 (Homo sapiens), sequence (Q14994 whole entry, looked up): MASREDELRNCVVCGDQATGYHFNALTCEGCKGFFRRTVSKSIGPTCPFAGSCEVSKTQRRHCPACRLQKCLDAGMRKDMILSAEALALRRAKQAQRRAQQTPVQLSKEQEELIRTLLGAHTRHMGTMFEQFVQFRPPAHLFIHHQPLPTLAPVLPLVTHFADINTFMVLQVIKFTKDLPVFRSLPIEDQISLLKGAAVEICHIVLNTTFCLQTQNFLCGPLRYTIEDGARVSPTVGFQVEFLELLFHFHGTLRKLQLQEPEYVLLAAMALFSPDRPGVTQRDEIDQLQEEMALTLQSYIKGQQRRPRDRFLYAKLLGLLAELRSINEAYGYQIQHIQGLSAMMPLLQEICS
Summary of the method: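 HepG2 cells stably carrying hCAR and a CYP2B6-2.2kb luciferase reporter were exposed to compounds plus 50 nM CITCO for 24hr at 37C. CAR activity was read by ONE-Glo luminescence, with viability measured first by CellTiter-Fluor.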

[7] = qHTS for Hypoxia signaling pathway (HIF-1) agonists against the NCATS CANVASS Library (AID 1347375)
Summary of the method: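 HRE-bla ME-180 cells (0.5% dialyzed FBS) were pre-incubated 5 hrs at 37C, then exposed to compounds in an 11-point series for 17 hrs. Read-out was CCF4-AM beta-lactamase FRET (460/530 nm emissions), with CellTiter-Glo viability in the same wells.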

[8] = 10-beta competent E. coli microbial cell viability qHTS against the NCATS CANVASS Library (AID 1347376)
Summary of the method: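 10-beta competent E. coli (0.2 OD) were exposed overnight at 37C to compounds in an 11-point series. Viability was read as ATP-dependent BacTiter-Glo luminescence after 20 min at room temperature.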

[9] = DH5-alpha competent E. coli microbial cell viability qHTS against the NCATS CANVASS Library (AID 1347377); conditions: outcome: at 46.1 µM (top of the series)
Summary of the method: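 DH5-alpha E. coli suspension was exposed to an 11-point compound series overnight at 37 °C. Viable cells quantified by ATP luminescence (BacTiter-Glo) after 20 min at room temperature.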

[10] = qHTS for Inflammasome Signaling Inhibitors: IL-1-beta AlphaLISA screen against the NCATS CANVASS Library (AID 1347379)
Summary of the method: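 THP-1 cells pretreated 1 hr with compound (up to 57.5 uM final), then stimulated with LPS (250 ng/mL final) and ATP (1.25 mM final). Secreted IL-1B measured by AlphaLISA after 16 hr; glyburide as positive control.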

[11] = Inflammasome Signaling qHTS Counterscreen: IL-1-beta AlphaLISA counterscreen against the NCATS CANVASS Library (AID 1347381)
Summary of the method: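 Cell-free interference check: compounds added to medium spiked with 4 pg purified IL-1β. Anti-IL-1β acceptor beads (6 ug/mL) with 0.6 nM biotinylated antibody added for 1 h at RT, then streptavidin donor beads (24 ug/mL) for 30 min in the dark. AlphaLISA read at 680/615 nm.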

[12] = Cytotoxicity qHTS for assessment of Hepg2 cells membrane integrity screened against the NCATS CANVASS Library (AID 1347387)
Summary of the method: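 HepG2 cells (2000/well) attached overnight, then exposed 5 hr at 37C to compounds in an 11-point series (0.59 nM - 46 uM final). LDH release from damaged membranes read fluorometrically (CytoTox-ONE; 560/590 nm) after 10 min at room temperature.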

[13] = qHTS assay for small molecule disruptors of mitochondrial membrane potential screened against the NCATS CANVASS Library (AID 1347389)
Summary of the method: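 HepG2 cells (2,000/well) plated overnight, then exposed to compounds in 11-point qHTS series for 1 h at 37C before 30 min Mito-MPS dye; depolarization read as fall in red aggregate (590 nm) to green monomer (535 nm) fluorescence.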

[14] = qHTS for activators of Nrf2/ARE signaling pathway screened against the NCATS CANVASS Library (AID 1347391)
Summary of the method: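 ARE-bla HepG2 beta-lactamase reporter cells exposed to compounds for 16 h at 37C; CCF4 substrate 2 h, fluorescence at ex 405 nm, em 460/530 nm. Viability by CellTiter-Glo luminescence.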

[15] = Vero-766 cells viability qHTS against the NCATS CANVASS Library: Counterscreen for Zika virus inhibition assay (AID 1347394)
Summary of the method: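 Vero 766, no virus; 1000 cells/well; o/n attach; cpd 11-pt; 72 h, 37C, 5% CO2; CTG luminescence; cell-free media wells = 100% inhibition.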

[16] = qHTS for inhibitors of Wild type Zika virus screened against the NCATS CANVASS Library (AID 1347396)
Summary of the method: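 Vero 766 cells, 1000/well, o/n attach; cpds pin-transferred (11-pt qHTS); WT Zika added; 72 h, 37C, 5% CO2; CellTiter Glo lumi. Uninfected + vehicle = 100% inhibition.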

[17] = Viability qHTS for inhibitors of the SERCaMP assay screened against the NCATS CANVASS Library (AID 1347400)
Summary of the method: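 SH-SY5Y-GLuc SERCaMP MJH297-derived cells, 1000/well, plated 4 h, then exposed to compounds in an 11-point qHTS series for 48 h at 37C. Viability read as CellTiter-Glo luminescence.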

[18] = Redox Reaction Profiling qHTS: Assay Interference Panel against the NCATS CANVASS Library (AID 1347401)
Summary of the method: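 Resazurin (5 uM) conversion to resorufin measured with 200 uM DTT in 50 mM HEPES pH 7.3, 50 mM NaCl. Compounds tested in 11-point qHTS series. Fluorescence (ex 525/em 598 nm) read before and after 15 min dark incubation.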

[19] = qHTS for inhibitors of Rabies Virus screened against the NCATS CANVASS Library (AID 1347402; calls by dose curve)
[20] = qHTS assay to identify inhibitors of the type 1 interferon - major histocompatibility complex class I in skeletal muscle: Counter screen cell viability and HiBit confirmation (AID 1347412); conditions: iHSKM muscle cells + IFN-b, HiBiT or CellTiter-Glo, 24 h; Potency: HiBiT; Viability, at 45.9 µM (top of the series)
Summary of the method: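 Luminescence read-out: Nano-Glo HiBiT lytic signal from C-terminally HiBiT-tagged HLA-B in CRISPR-edited human myoblasts, plus CellTiter Glo ATP as viability counter screen. IFN-beta 4.0 ng/ml; 24 hrs treatment at 37 C, 5% CO2.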

Measured: Potency

C/C=C1/CN2CC[C@]34C(=Nc5ccccc53)[C@@H]2C[C@@H]1[C@H]4C(=O)OC
not listed: [20]
inactive: all other assays above

C[C@H](Nc1ncnc2nc[nH]c12)c1nc2ccc(F)cc2c(=O)n1-c1ccccc1
inactive: [20]

CN1C(=O)[C@]23CC4C(C)(C)[C@@]5(C[C@@]41CN2CC[C@@]3(C)O)C(=O)Nc1c5ccc2c1OC=CC(C)(C)O2 (stereo not given in full)
not listed: [20]
inactive: all other assays above

Cc1sc2c(c1C)C(c1ccc(Cl)cc1)=N[C@@H](CC(=O)Nc1ccc(O)cc1)c1nnc(C)n1-2
inactive: [20]

Reference: PubChem BioAssay (NCATS)
